# From the supplement of paper PMC6411743
# ± gives the standard deviation of the averaged measurements. The full data set covers some 6,200 targets. This sample favours those with the largest changes.
# Key:
# Assay in all cases: NP40-soluble protein abundance relative to vehicle (solubility fold change) (ratio); higher = more soluble protein in presence of AMP-PNP
# GALNS = biological target: T1, GALNS (UniProt P34059)
# T1 sequence (whole entry): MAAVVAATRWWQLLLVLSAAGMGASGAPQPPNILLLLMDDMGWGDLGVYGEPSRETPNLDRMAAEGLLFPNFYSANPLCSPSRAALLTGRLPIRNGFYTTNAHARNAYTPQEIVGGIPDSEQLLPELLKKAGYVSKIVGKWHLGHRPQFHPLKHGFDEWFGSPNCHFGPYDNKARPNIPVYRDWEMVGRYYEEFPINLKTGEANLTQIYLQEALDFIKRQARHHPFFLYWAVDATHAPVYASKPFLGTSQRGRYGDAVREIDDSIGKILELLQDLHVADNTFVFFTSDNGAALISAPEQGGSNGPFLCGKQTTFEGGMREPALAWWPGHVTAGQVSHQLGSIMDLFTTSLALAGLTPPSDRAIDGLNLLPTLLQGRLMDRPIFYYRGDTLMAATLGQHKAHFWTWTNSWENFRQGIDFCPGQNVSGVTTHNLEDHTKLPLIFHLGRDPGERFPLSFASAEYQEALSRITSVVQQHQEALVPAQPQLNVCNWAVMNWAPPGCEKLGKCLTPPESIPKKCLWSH
# Summary of the method: (§1)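 Each value is a fold change relative to the detergent-processed vehicle, calculated per replicate from vsn-normalised intensities. Jurkat crude lysate received eight concentrations (0.1 to 10 mM) for 10 min at room temperature and 3 min at 37 °C, then was solubilised in 0.8% NP40 with benzonase (60 min, 4 °C). The ultracentrifuged supernatant was TMT-labelled and run by LC-MS/MS in three independent experiments.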
# MFN2 = biological target: T2, MFN2 (UniProt O95140)
# T2 sequence (whole entry): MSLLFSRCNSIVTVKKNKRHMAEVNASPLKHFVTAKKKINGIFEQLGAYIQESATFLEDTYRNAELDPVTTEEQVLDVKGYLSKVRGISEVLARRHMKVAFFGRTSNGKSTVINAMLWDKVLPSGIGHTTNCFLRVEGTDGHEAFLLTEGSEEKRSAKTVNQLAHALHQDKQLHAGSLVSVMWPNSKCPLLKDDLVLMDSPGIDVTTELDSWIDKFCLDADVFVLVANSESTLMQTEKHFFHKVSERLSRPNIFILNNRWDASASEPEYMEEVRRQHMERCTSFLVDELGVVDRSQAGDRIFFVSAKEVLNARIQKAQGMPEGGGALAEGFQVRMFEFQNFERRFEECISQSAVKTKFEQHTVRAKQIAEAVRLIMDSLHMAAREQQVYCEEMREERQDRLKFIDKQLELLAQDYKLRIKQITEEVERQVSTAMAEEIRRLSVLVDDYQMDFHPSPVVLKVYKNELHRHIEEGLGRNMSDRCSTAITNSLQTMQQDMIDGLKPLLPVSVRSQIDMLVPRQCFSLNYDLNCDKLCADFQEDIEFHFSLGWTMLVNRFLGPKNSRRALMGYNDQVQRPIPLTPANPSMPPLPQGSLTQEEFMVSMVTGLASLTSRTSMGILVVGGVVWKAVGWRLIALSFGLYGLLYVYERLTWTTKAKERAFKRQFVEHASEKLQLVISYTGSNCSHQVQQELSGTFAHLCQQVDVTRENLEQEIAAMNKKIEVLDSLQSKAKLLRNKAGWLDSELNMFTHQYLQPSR
# Summary of the method: as §1
# PPM1F = biological target: T3, PPM1F (UniProt P49593)
# T3 sequence (whole entry): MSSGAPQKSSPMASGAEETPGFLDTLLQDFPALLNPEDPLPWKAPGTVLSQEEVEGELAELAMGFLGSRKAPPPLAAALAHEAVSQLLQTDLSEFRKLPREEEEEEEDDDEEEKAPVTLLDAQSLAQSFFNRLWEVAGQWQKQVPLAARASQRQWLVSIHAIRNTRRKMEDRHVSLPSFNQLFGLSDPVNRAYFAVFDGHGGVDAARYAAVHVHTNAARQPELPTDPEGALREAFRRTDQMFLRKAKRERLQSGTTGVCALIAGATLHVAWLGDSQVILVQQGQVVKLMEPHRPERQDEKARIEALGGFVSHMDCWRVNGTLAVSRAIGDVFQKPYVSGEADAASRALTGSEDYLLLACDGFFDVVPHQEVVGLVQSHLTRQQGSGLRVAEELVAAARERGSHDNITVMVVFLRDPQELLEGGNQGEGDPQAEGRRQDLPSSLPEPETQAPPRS
# Summary of the method: as §1
structure (smiles),measurement,setting,value
Nc1ncnc2c1ncn2[C@@H]1O[C@H](COP(=O)(O)OP(=O)(O)NP(=O)(O)O)[C@@H](O)[C@H]1O [adenylyl imidodiphosphate],NP40-soluble protein abundance,GALNS; concentration: 1mM,0.986 ± 0.018
same,NP40-soluble protein abundance,GALNS; concentration: 2mM,0.972 ± 0.011
same,NP40-soluble protein abundance,GALNS; concentration: 4mM,0.957 ± 0.04
same,NP40-soluble protein abundance,GALNS; concentration: 6mM,0.963 ± 0.019
same,NP40-soluble protein abundance,GALNS; concentration: 8mM,0.933 ± 0.034
same,NP40-soluble protein abundance,GALNS; concentration: 10mM,0.975 ± 0.027
same,NP40-soluble protein abundance,MFN2; concentration: 1mM,1.01 ± 0.064
same,NP40-soluble protein abundance,MFN2; concentration: 2mM,0.956 ± 0.032
same,NP40-soluble protein abundance,MFN2; concentration: 4mM,1.01 ± 0.074
same,NP40-soluble protein abundance,MFN2; concentration: 6mM,0.965 ± 0.037
same,NP40-soluble protein abundance,MFN2; concentration: 8mM,0.986 ± 0.049
same,NP40-soluble protein abundance,MFN2; concentration: 10mM,0.989 ± 0.024
same,NP40-soluble protein abundance,PPM1F; concentration: 1mM,1.028 ± 0.0057
same,NP40-soluble protein abundance,PPM1F; concentration: 2mM,1.019 ± 0.0062
same,NP40-soluble protein abundance,PPM1F; concentration: 4mM,1.03 ± 0.011
same,NP40-soluble protein abundance,PPM1F; concentration: 6mM,1.014 ± 0.0081
same,NP40-soluble protein abundance,PPM1F; concentration: 8mM,1.02 ± 0.013
same,NP40-soluble protein abundance,PPM1F; concentration: 10mM,1.04 ± 0.018
